From PubChem BioAssay (NCI) come the findings set out here.

About 83,000 compounds went through this panel and 20% of them were active in at least one assay; those are over-represented in the sample as a whole.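 Single-dose data. Exposure time 48 hours. Values below 10 considered active.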 The source made the active and inactive calls.

One test deals with CAKI-1 renal. Description: NCI-60 one-dose screen, 48 h (100 = growth as untreated, 0 = no growth, -100 = all killed). As to conditions: 10 µM unless noted.
For the compound `Oc1cccc2ccc(-c3nnc(SCc4ccc(O)c5ncccc45)o3)nc12`, the growth is 8.28% (active). Take `COC(=O)c1[nH]nc2c1C1(C(=O)N(C)c3ccccc31)C(C#N)=C(N)O2` (configuration not stated): the growth is 91.1% (inactive). Turning to `Cc1ccc2sc3c(c2c1)OC(N)=C(C#N)C3c1ccc(Cl)cc1` (configuration not stated), the growth is 60.4% (inactive).

For `CC1=NC2=NN3C(=NN2C(c2ccccc2)=C1)N=NC(c1ccc(Br)cc1)=C3c1ccc(Br)cc1`, the growth is 95.7% (inactive). For the compound `Cn1ccnc1C(=O)/C=C/c1ccc(NC(=O)c2c(F)c(F)c(F)c(F)c2F)cc1`, the growth is 107% (inactive). Regarding `COc1ccc(/C=C/C(=O)c2cc(S(N)(=O)=O)c(OC)cc2OC)cc1`, the growth was 63.5% (inactive). As for `Cc1nn(-c2ccccc2)c2ncnc(N/N=C/c3ccccc3O)c12`, the growth was 3.12% (active). For `COc1ccc(CCN2C(=O)CSC2=S)cc1`, the growth was 82.1% (inactive).

With `CC(=O)N1C(=S)NC(=O)C1CC(C)C` (configuration not stated), the growth was 96.3% (inactive). Take `Cc1ccc2sc3c(c2c1)OC(N)=C(C#N)C3c1cccc(F)c1` (configuration not stated): the growth is 16.5% (inactive).

On to `COc1cc(-c2nc(SC(C)C)n(C(C)C)c(=O)c2C#N)ccc1OCc1ccccc1`, for which the growth was 54.8% (inactive). Still for that read-out and setting: then `C/C(=N\O)[C@H]1C[C@]23CC[C@]4(C)[C@H](CC[C@@H]5[C@@]6(C)CC/C(=N/O)C(C)(C)[C@@H]6CC[C@]54C)[C@H]2[C@H](C)C1(C)OC3`, with 65.2% (inactive); and `NS(=O)(=O)c1ccc(-n2cc(-c3cccc(NC(=O)c4ccc(N5CCOCC5)c(C(F)(F)F)c4)c3)nn2)cc1`, with 51.1% (inactive); and `O=C1/C(=C/C=C/c2ccco2)SC(=S)N1c1ccccc1`, with 86.8% (inactive). Turning to `COc1cc(OC)c(S(N)(=O)=O)cc1C(C)=O`, the growth is 95.6% (inactive). As to `CNC(=O)c1cc(Oc2ccc3nc(NC(=O)c4cc(N5CCOCC5)cc(C(F)(F)F)c4)sc3c2)ccn1`, the growth was 82.2% (inactive). As for `CCCCCc1ccc(S(=O)(=O)Nc2cccc(-c3csc(NC(=O)CCCCCN4CCN(CCO)CC4)n3)c2)cc1`, the growth was 95.3% (inactive). On the same count and under the same terms, to `CNC(=O)c1cc(Oc2ccc3nc(NC(=O)c4cccc(OC(F)(F)F)c4)sc3c2)ccn1` belongs 73.9% (inactive); to `Cc1cc(C)c(N2C(=O)CC(Nc3ccc(Cl)cc3Cl)C2=O)c(C)c1` (configuration not stated), 87.6% (inactive). Still for that read-out and setting: to `Cc1ccc(C(=O)NN2C(=O)/C(=C/C=C/c3ccco3)SC2=S)cc1` belongs 91.4% (inactive).

Consider `Cc1ccc2c(c1)C(=O)/C(=C/c1cccc(F)c1)S2`, for which the growth is 85.8% (inactive). `N/C(=N\C(N)=N\c1nc2ccccc2s1)c1ccc(C(F)(F)F)cc1`: the growth was 80.2% (inactive). Consider `O=C(Nc1ccc(N=Cc2c(O)[nH]c3ccccc23)cc1)Nc1nccs1`, for which the growth is 32.9% (inactive).

As for `O=C(Nc1nonc1-c1ccccc1)c1ccc(C(F)(F)F)cc1`, the growth was 85.5% (inactive).

On to `COc1cccc(C(=O)Nc2cccc(C#Cc3cccc4[nH]nc(N)c34)c2)c1`, for which the growth was 52.4% (inactive).

In the case of `Cn1ccnc1C(=O)/C=C/c1ccc(NC(=O)c2ccc(F)cc2)cc1`, the growth was 41.4% (inactive). As for `Nc1nc(-c2cccc([N+](=O)[O-])c2)c(N=Nc2ccccc2)s1`, the growth was 39.3% (inactive). For `Cc1ccc(N2C(=O)/C(=C/C=C/c3ccco3)SC2=S)cc1`, the growth was 90.4% (inactive). As for `COc1cc(OC)c(S(N)(=O)=O)cc1C(=O)/C=C/c1ccc(C)cc1`, the growth was 21.9% (inactive). Take `CN1CCC(n2cc(Nc3ncc4c(=O)n(-c5c(Cl)cccc5Cl)cc(Br)c4n3)cn2)CC1`: the growth is 20% (inactive). Regarding `C#CC(=O)N(c1ccc(OC)cc1OC)C(C(=O)NCC(=O)OCC)c1cccs1` (configuration not stated), the growth is -83.9% (active). With `Cc1ccc(-c2cc3nc(C(Cl)Cl)nc(C)n3n2)cc1`, the growth is 96.4% (inactive). Consider `Cc1ccc(-c2nnc(SCc3ccc(O)c4ncccc34)n2-c2ccccc2)cc1`, for which the growth was 9.59% (active).

The next test concerns A498 renal. The description is as above. As to conditions: 10 µM unless noted.
Consider `Oc1cccc2ccc(-c3nnc(SCc4ccc(O)c5ncccc45)o3)nc12`, for which the growth is 35.2% (inactive). Turning to `COC(=O)c1[nH]nc2c1C1(C(=O)N(C)c3ccccc31)C(C#N)=C(N)O2` (configuration not stated), the growth is 90.2% (inactive).

Consider `CC1=NC2=NN3C(=NN2C(c2ccccc2)=C1)N=NC(c1ccc(Br)cc1)=C3c1ccc(Br)cc1`, for which the growth is 98.7% (inactive). For the compound `Cn1ccnc1C(=O)/C=C/c1ccc(NC(=O)c2c(F)c(F)c(F)c(F)c2F)cc1`, the growth was 113% (inactive). On to `N#Cc1cccc(CN2CCC3=C(C2)C(=O)N(Cc2ccc(Cl)cc2)C2=NCCCN23)c1`, for which the growth is 15.4% (inactive).

For the compound `Cc1nn(-c2ccccc2)c2ncnc(N/N=C/c3ccccc3O)c12`, the growth was 58.4% (inactive). As to `CC(=O)N1C(=S)NC(=O)C1CC(C)C` (configuration not stated), the growth was 109% (inactive). On the same count and under the same terms, then `CC/C(=C/c1c(O)cccc1OC)c1ccc2c(OC)cccc2[o+]1`, with 102% (inactive); and `COc1cc(/C=C2\C(=O)Nc3ccccc32)ccc1OCc1ccc(F)cc1`, with 89.2% (inactive).

With `N/C(=N\C(N)=N\c1nc2ccccc2s1)c1ccc(C(F)(F)F)cc1`, the growth is 70.9% (inactive). Take `CN(C)CCNC(=O)c1ccc(-c2nc3ccc4[nH]ncc4c3c3c2COCC3)cc1`: the growth is -60.4% (active). For `O=C(Nc1ccc(N=Cc2c(O)[nH]c3ccccc23)cc1)Nc1nccs1`, the growth was -7.94% (active). For `O=C(Nc1nonc1-c1ccccc1)c1ccc(C(F)(F)F)cc1`, the growth is 95.6% (inactive).

Consider `Cn1ccnc1C(=O)/C=C/c1ccc(NC(=O)c2ccc(F)cc2)cc1`, for which the growth is 78.1% (inactive). For `C#CC(=O)N(c1ccc(OC)cc1OC)C(C(=O)NCC(=O)OCC)c1cccs1` (configuration not stated), the growth was 57.2% (inactive).

Regarding `COc1ccc(/C=C(/C)c2ccc3ccc(OC)cc3[o+]2)c(O)c1`, the growth was 110% (inactive). As to `Cc1ccc(-c2cc3nc(C(Cl)Cl)nc(C)n3n2)cc1`, the growth is 132% (inactive). On to `Cc1ccc(-c2nnc(SCc3ccc(O)c4ncccc34)n2-c2ccccc2)cc1`, for which the growth is 26% (inactive). For `CCOc1ccccc1NC1=C(Cl)C(=O)c2nc(C)ccc2C1=O`, the growth is 78.8% (inactive).
